HCV inh = blocks hepatitis C virus | Potency, µM (top dose mostly 41.8 µM), most hits filed as inhibitors | actives 3.4% (n = 340,000) | Huh7.5.1 HCVcc-Cre infection, luciferase reporter, 44 h
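1,000 cells/well; 4 h culture; + compound; + HCVcc-Cre (~0.5 moi); 44 h; luciferase substrate, RT 15 min; read 15 sec.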
CHX counter = counter-screen for Shiga toxin inhibitors: cycloheximide protein synthesis inhibition | cell reporter, cycloheximide protein synthesis inhibition counterscreen | max response, % | actives 12% (n = 300,000); in the data active means max response mostly above about 13%, no sharp cut-off; inactive means mostly below about 14%; further: read at 38.3 µM for the half of the compounds with a filed dose
Pf growth 96h = P. falciparum growth inhibition at 96 hours; Potency, µM (titrated, usually from 28.7 µM), usual class: inhibitors; AID 504834; actives 6.9% (n = 320,000); P. falciparum luciferase reporter growth, 96 h
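Luminescence readout: decreased luciferase signal marks inhibited growth of reporter-expressing P. falciparum in infected red cells (2% hematocrit, 0.05% parasitemia final), exposed to compound two generations (96 h, 37 C, 5% CO2).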
AMA1-RON2 inh = disrupts binding of P. falciparum AMA1 to RON2 | AlphaScreen AMA1-biotinylated RON2 peptide binding | Potency, µM (titrated, usually from 58.2 µM), most hits filed as inhibitors | actives 0.2% (n = 360,000); further: nearly all actives have a fitted effect of over 45% in size
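AMA1 (3D7) with his tag at 25 nM final met compounds first, then biotinylated RON2 peptide at 25 nM; detection used donor plus acceptor beads, 10 µg/mL apiece, read by AlphaScreen after 30 min at room temperature.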
Pf growth 48h = P. falciparum growth inhibition at 48 hours (one generation). P. falciparum luciferase growth in erythrocytes, 48 h. Potency, µM (doses to about 28.7 µM), hits mostly inhibitors. actives 5.9% (n = 310,000). AID 504832
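First compound was added to culture medium, then infected red cells at 0.1% parasitemia and 2% hematocrit (final). After incubation at 37 C under 5% CO2, luciferase detection reagent was dispensed and light output recorded.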
Shiga inhibitor = blocks Shiga toxin action in Vero cells; Vero cells, Shiga toxin protein synthesis inhibition reporter; inhibition, % at 38.7 µM; actives 9.2% (n = 290,000); AID 2315; in the data active means inhibition mostly above about 28%, no sharp cut-off; inactive means mostly below about 43%
A number is an active result; n = inactive; u = inconclusive; x = not tested or not shown; + = active, no number; [ ] = dose if it differs, or a comment. Rows were chosen to be rich in hits. Some 21% of all compounds tested hit in one or more screens of this group. Unless noted, the call rests on the fitted dose curve; in most records, active means well fitted curve in the direction sought with a large enough effect; inconclusive means small, poorly fitted or top-dose-only effect, or another doubt; inactive means no such curve, though single readings can be large; an effect the other way counts as inactive or inconclusive.

SMILES | HCV inh | CHX counter | Pf growth 96h | AMA1-RON2 inh | Pf growth 48h | Shiga inhibitor
O=C(NCCN1CCCCC1)Nc1cccc(Cl)c1Cl | n | n | 13.1µM | n | n | n
CC1CCN(CCCNC(=O)c2cc3sccc3n2C)CC1 | n | n | n | n | n | n
CSc1nsc(SCC(=O)Nc2ccc3c(c2)OCCO3)n1 | u | 41 | x | n | n | n
O=C(Nc1ccn(Cc2c(F)c(F)cc(F)c2F)n1)c1ccc(COc2cc(Cl)ccc2Cl)o1 | u | n | x | n | u | n
CCN1CCN(Cc2c(O)ccc3c2O/C(=C\c2ccccc2)C3=O)CC1 | n | n | 12µM | u | u | n
CN1CCC(OC(=O)c2ccc(Cl)cc2Cl)CC1 | u | n | 7.4µM | n | n | n
Cc1ccc(C(=O)C[n+]2cc(Br)cc(Br)c2)cc1[N+](=O)[O-] | u | n | u | n[2.32 µM] | 9.28µM | n
COc1ccc(-c2csc(NC(=O)c3cccc(S(=O)(=O)N4CCN(C)CC4)c3)n2)cc1 | u | n | 12µM | n | u | n
N/C(Cc1ccc(Cl)cc1Cl)=N\OC(=O)Cc1ccc(Cl)cc1 | n | n | n | n | n | n
COc1cc(CN2C[C@@H](CO)O[C@@H](n3cnc4c(NC5CCCC5)ncnc43)C2)cc(OC)c1OC | x | x | x | n | x | x
Cn1c(=O)c2c(ncn2CC(COCc2ccccc2)OCc2ccccc2)n(C)c1=O (stereo not drawn) | n | n | n | n | n | n
c1ccc2cc3[nH]c(CN4CCOCC4)nc3cc2c1 | n | 17.3 | u | n | n | 34.6
O=C(Nc1ccccc1C(=O)N1CCCC1)c1ncoc1-c1cccc(Cl)c1 | n | n | u | n | n | n
Cc1ccc(C2C(C(=O)c3cccs3)=C(O)C(=O)N2CCN2CCOCC2)o1 (stereo not drawn) | n | 23.7 | u | n | n | 49.9
COc1ccc2nc(NC(=O)C34CC5CC(CC(NC(C)=O)(C5)C3)C4)sc2c1 | n | 49 | n | n | n | 45
Cc1cc2c(cc(C(=O)OC(C(=O)NCC3CCCO3)C(C)C)n2C)o1 (stereo not drawn) | u | 15.1 | u | n | n | n
CCCc1ccc2ccc3ccccc3c2n1 | x | x | x | n | x | x
Cn1c(CC(=O)Nc2ccccc2C(F)(F)F)c(Sc2ccccc2)c2ccccc21 | n | n | n | n | 15µM | n
Cc1ccc(-c2nnc(N3CCCCC3)c3ccccc23)cc1S(=O)(=O)NCC1CCCO1 (stereo not drawn) | u | n | x | n | 4.65µM | n
C(=NNc1ccc2ccccc2n1)c1ccccn1 | x | x | x | n | x | x
CC(=O)NC1C(OCc2ccccc2)OC2COC(c3ccccc3)OC2C1OCC(=O)O (stereo not drawn) | n | 41 | n | n | n | n
COc1ccc(NC(=O)CSc2nnc(NC(=O)C3CCC3)s2)c(OC)c1 | n | n | u | n | n | n
CC(C)CNC(=O)C1(C)CCCCCN1C(=O)c1cc2ccccc2s1 (stereo not drawn) | x | x | x | n | x | x
O=C(COC(=O)C1CC1)NCc1ccccc1 | n | x | n | n | n | x
Cn1c(=O)c2c(nc(SCCN3CCOCC3)n2C)n(C)c1=O | n | n | 3.7µM | n | u | n
SMILES | HCV inh | CHX counter | Pf growth 96h | AMA1-RON2 inh | Pf growth 48h | Shiga inhibitor
CC(=O)c1c(NCc2ccccc2)nc(=O)n(-c2ccccc2)c1C | n | 23.9 | n | n | n | n
O=C(O)c1ccc(/C=C2\SC(=S)N(NC(=O)c3ccccc3)C2=O)cc1 | n | n | u | n | n | n
CSCCC(NC(=O)c1ccccc1Br)C(=O)NCC(c1ccco1)N1CCCCC1 (stereo not drawn) | n | x | 9.28µM | n | u | x
O=C(N/N=C/c1cc([N+](=O)[O-])ccc1O)NC12CC3CC(CC(C3)C1)C2 | n | 73 | 3.3µM | n | n | 96
CCN1C(=O)S/C(=C/c2cn(C)c3ccccc23)C1=O | n | 27.1 | u | n | n | 43.7
O=C(N/N=C/c1ccccn1)c1ccc2nc[nH]c2c1 | n | n | n | n | n | n
COc1cccc(C(=O)Nc2ccccc2F)c1 | n | 30 | n | n | n | 98
C[n+]1ccccc1/C=C/c1ccc(F)c(F)c1 | n | n | n | n | u | x
N#Cc1c(-c2ccc(Cl)cc2)ccn2nc(C3CCCCC3)nc12 | n | 42 | x | n | n | n
O=C(CN(C(=O)c1csnn1)c1cccc(C(F)(F)F)c1)NCCc1ccccc1 | n | n | n | n | n | n
O=C(O)CCCCCn1c(O)c(C=C2N=c3ccccc3=N2)sc1=S | n | n | u | n | n | n
CC(=O)Nc1cccc(NC(=O)c2ccc(COc3ccccc3)cc2)c1 | u | 59 | n | n | n | 109
CNC(=S)N1N=C(c2ccc(C)cc2)CC1c1ccc(Br)cc1 (stereo not drawn) | u | n | u | n | x | n
CSc1ccc(-c2nc(CSCC(=O)NC3CC3)c(C)o2)cc1 | u | 20 | n | n | n | 27
COc1ccc(CC(N)c2csc(NC(=O)Nc3cc(OC)ccc3OC)n2)cc1 (stereo not drawn) | x | x | x | n | x | x
COc1ccc(-c2ccc(SCC(=O)NC3CCCCC3)nn2)cc1OC | n | 37 | n | n | n | 65
Cc1cc(NC(=O)CS(=O)c2cn(Cc3cccc(Cl)c3)c3ccccc23)no1 (stereo not drawn) | x | x | x | n | x | x
O=C(Nc1ncccc1O)C1CCN(S(=O)(=O)c2ccc3ccccc3c2)CC1 | n | x | n | n | u | x
CN(C)c1ccc(C2C3CCCc4ccccc4C3=NN2C)cc1 (stereo not drawn) | u | 59 | n | n | n | 96
COc1ccc(/C(C)=N\NC(=O)c2ccc3c(c2)OCO3)cc1OC | x | 39.1 | n | x | n | n
CN(CC(=O)Nc1ccc(F)cc1)CC(=O)N1CCCC1 | n | x | n | n | n | x
CCn1c(COc2ccccc2)nnc1SCC(=O)CC(=O)Nc1ccccc1OC | n | n | 7.4µM | n | 13µM | n
Cc1ccc(S(=O)(=O)N2CCC(C(=O)NNC(=O)c3ccccc3O)CC2)cc1C | u | x | n | n | n | x
CCCN1C(=O)c2cc(C(=O)Nc3ccccc3OC)ccc2C1Nc1ccccc1OC (stereo not drawn) | 11µM | n | u | n | 10µM | n
NC(=O)NC(=O)C(c1ccccc1)N1CCN(S(=O)(=O)Cc2ccccc2)CC1 (stereo not drawn) | n | x | n | n | n | x
SMILES | HCV inh | CHX counter | Pf growth 96h | AMA1-RON2 inh | Pf growth 48h | Shiga inhibitor
Cc1ccc(NC(=O)Nc2cnccn2)cc1C | n | 28 | u | n | n | 96
CCOC(=O)CSc1nc2ccc(N3CCOCC3)cc2c(=O)n1Cc1ccc2c(c1)OCO2 | 4µM | n | x | x | 12µM | n
O=C1c2ccccc2C(O)N1c1ccc(Cl)cc1 (stereo not drawn) | n | n | u | n | x | n
O=C(NCc1ccco1)c1nc2c(nnn2Cc2cccc(Cl)c2)c(=O)[nH]1 | n | n | n | n | n | n
CCCn1c(SCC(=O)Nc2cc(C(=O)O)ccc2C)nc2sc3c(c2c1=O)CCC3 | n | x | n | n | n | x
CC1CCCN(Cc2c(O)ccc3c2O/C(=C\c2ccco2)C3=O)C1 (stereo not drawn) | n | n | 3.3µM | n | 2.3µM | n
COc1ccc(NC(=O)c2ccc(COCC(F)(F)C(F)F)cc2)cc1 | n | 53 | u | n | n | +

Assay outcomes deposited in PubChem BioAssay by National Center for Advancing Translational Sciences (NCATS).
